Assay outcomes as filed in PubChem BioAssay.
Pf growth 48h = P. falciparum growth inhibition at 48 hours (one generation); P. falciparum luciferase growth in erythrocytes, 48 h; 5.9% of 310,000 active; Potency, µM (series often up to 28.7 µM), without a hit: top-dose activity change, negative = inhibition, actives largely listed as inhibitors; also: % is scaled to controls: 0 for no effect and ±100 for the full control effect
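Parasite viability was followed by luminescence of a genomically integrated firefly luciferase. Cultures held 0.1% parasitemia at 2% hematocrit (final), incubated under 5% CO2 at 37 C.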
Pf growth 96h = P. falciparum growth inhibition at 96 hours; P. falciparum luciferase reporter growth, 96 h; Potency, µM (series often up to 28.7 µM), without a hit: at the highest dose activity change, negative = inhibition, most hits filed as inhibitors; 6.9% of 320,000 active; also: % is scaled to controls: 0 for no effect and ±100 for the full control effect
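Two-generation exposure (96 h) targets delayed-death phenotype. Reporter parasites carrying integrated firefly luciferase, in red cells at 2% hematocrit and 0.05% parasitemia final, kept at 37 C, 5% CO2; luminescence loss indicates inhibition.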
AMA1-RON2 inh = inhibitors of Plasmodium falciparum AMA1-RON2 interaction. AlphaScreen AMA1-biotinylated RON2 peptide binding. Potency, µM (doses to about 58.2 µM), for inactives: at the highest dose activity change, negative = inhibition, actives largely listed as inhibitors. 0.2% of 360,000 active. AID 720542;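 also: 0% = vehicle wells and -100% = peptide control; nearly all actives have a fitted effect of over 45% in size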
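AMA1 (3D7) with his tag at 25 nM final met compounds first, then biotinylated RON2 peptide at 25 nM; detection used donor plus acceptor beads, 10 µg/mL apiece, read by AlphaScreen after 30 min at room temperature.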
NS1 function inh = inhibitors of influenza NS1 protein function; Potency, µM (titrated, usually from 46.1 µM), for inactives: top-dose activity, positive = more growth; 0.4% of 270,000 active; calls by dose curve; also: actives are rising curves; nearly all actives have a fitted effect of over 50% in size
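S. cerevisiae expressing influenza A NS1, grown in glucose, washed, then diluted 1:100 into pH 6.0 -URA galactose medium with 23 nl compound. Growth recovery read as OD600; NS1-free strain serves as control.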
SARS PLP yeast = SARS-CoV PLP inhibition in yeast | S. cerevisiae expressing SARS-CoV PLpro, growth rescue | Potency, µM (series often up to 32.9 µM), inactives show at the top dose activity, positive = growth rescue, usual class: activators | 0.19% of 330,000 active; calls by dose curve; also: 0% is about no effect; nearly all actives have a fitted effect of over 55% in size
HCV inhibitor = inhibitors of hepatitis C virus infection; 3.4% of 340,000 active; AID 651820; Huh7.5.1 HCVcc-Cre infection, luciferase reporter, 44 h; Potency, µM (highest dose often 41.8 µM), for inactives: top-dose activity change, negative = inhibition, most hits filed as inhibitors; also: % is scaled to controls: 0 for no effect and ±100 for the full control effect
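1,000 cells/well; 4 h culture; + compound; + HCVcc-Cre (~0.5 moi); 44 h; luciferase substrate, RT 15 min; read 15 sec.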
Starred values were filed as active, the others as inactive; ? = inconclusive; · = no result given; ! = not confirmed by another sample; [ ] = another dose, or the depositor's remark. Hits are enriched below; roughly 12% of the tested compounds scored in any of these assays. Unless noted, calls follow the shape of the dose curve; as a rule, active = well fitted curve in the direction sought with a large enough effect; inconclusive = small, poorly fitted or top-dose-only effect, or another doubt; inactive = no such curve, though single readings can be large; an effect the other way counts as inactive or inconclusive. Potency is read from the fitted curve at half-maximal effect.

SMILES | Pf growth 48h | Pf growth 96h | AMA1-RON2 inh | NS1 function inh | SARS PLP yeast | HCV inhibitor
CCCCN1C(=O)NC(=O)C2(Cc3c(nc4c(C)cccn4c3=O)N3CCc4ccccc4C32)C1=O (centres undefined) | 9.3µM* | 0% | -1% | -59% | 0% | ?
Cn1nc(C(=O)NC2CCCN(Cc3ccccc3F)C2)c2ccccc2c1=O (centres undefined) | ? | ? | -18% | -24% | -5% | ?
Clc1cccc(-c2nn3c(Cn4cnc5ccccc54)nnc3s2)c1 | 13µM* | 13% | -1% | -34% | -1% | -30%
Cc1ccc(S(=O)(=O)N2CCN(c3ccc([N+](=O)[O-])c4cccnc34)CC2)cc1 | -11% | ? | -3% | 6% | -15% | 4%
O=C(N/N=C/c1coc2ccccc2c1=O)c1cc(Br)c(O)c(Br)c1 | 17% | ? | 11% | -11% | 1% | 9%
CCCCc1ccc(NC2=NCC(=O)N2CCc2ccccc2)cc1 | ? | ? | 12% | 0% | -1% | ?
COc1ccccc1OC(=O)Cc1cccc2ccccc12 | -22% | 10% | 19% | 3% | 1% | 14%
COc1ccc(-n2c(Cn3c(=O)sc4ccccc43)nnc2SC)cc1 | 3% | 1.9µM* | -11% | -17% | 4% | 8%
Cc1cc(/C=C2\SC(=S)N(C)C2=O)c(C)n1-c1ccc(O)cc1 | 68% | 0% | -15% | -38% | -5% | 11µM*
Cc1ccc(C2CN=NC23CCc2ccccc2C3=O)cc1 (centres undefined) | · | 3.7µM* | 6% | -71% | -29% | 0%
C/C=C(\C)C(=O)NCCN1C2=NC[C@H](Cc3ccccc3)N2C[C@H]1Cc1ccc(O)cc1 | -21% | 3.7µM* | -6% | 4% | 1% | 4%
CC(C)N1C(=O)c2ccccc2C1C(=O)NCCc1ccccc1 (centres undefined) | 16% | 8.3µM* | -4% | 2% | 0% | 3%
Cc1ccc(-c2cn(-c3ccc(OC(F)F)cc3)c3[n+]2CCCCC3)cc1 | 1.3µM* | ? | -2% | 5% | 0% | -6%
C/C(=N\NC(=O)Cc1ccccc1)c1ccc(Br)s1 | 27% | 78% | 1% | -4% | 12% | -5%
COc1ccc(S(=O)(=O)N2CCC(C(=O)NCCN3CCOCC3)CC2)cc1 | 16% | 21% | 6% | -5% | -5% | -7%
C/C(=N\NC(=O)C(=O)Nc1c(C)n(C)n(-c2ccccc2)c1=O)c1ccncc1 | 2% | 35% | 49% | -3% | 0% | 0%
COc1cccc(N2CCN(CC(=O)Nc3ccc(S(=O)(=O)N4CCCCCC4)cc3)CC2)c1 | 12µM* | ? | -4%[11.6 µM] | · | 0% | ?
COc1cccc(N2CCN(c3c4c(nc5ncnn35)CCC4)CC2)c1 | ? | 13µM* | -5% | -2% | -2% | ?
[O-][n+]1c(/C=C/c2ccccc2)ccc2ccccc21 | 110% | 6.6µM* | -8% | -27% | -2% | 10µM*
Cc1csc(NC(=O)CSc2nnc(-c3ccco3)n2C)n1 | ? | 11%[5.75 µM] | 3% | 8% | 3% | 9%
CCN1/C(=C/C=C/C=C/c2sc3ccccc3[n+]2CC)Sc2ccccc21 | 3µM* | 3.4µM* | · | 4% | -75% | 1%[8.37 µM]
Cc1nn(Cc2ccc(Cl)cc2)c(C)c1NC(=O)c1cc(-c2ccco2)on1 | ? | 15% | -2% | 1% | 5% | ?
C/C(=N\NC(=S)NCCc1ccccc1)c1ccc(C)cc1 | -18% | -10% | 21% | -7% | -22% | -8%
CCC(C)NC(=O)CC1Oc2ccc(Cl)cc2NC1=O (centres undefined) | · | 10µM* | 4% | -2% | 1% | 8%
O=C(COc1ccc(S(=O)(=O)N2CCOCC2)cc1)Nc1ccccc1Cl | ? | 4% | 5% | -1% | 9% | -29%
SMILES | Pf growth 48h | Pf growth 96h | AMA1-RON2 inh | NS1 function inh | SARS PLP yeast | HCV inhibitor
CC(=O)N1CCN=C1SCc1cccc(F)c1 | 18% | -17% | 7% | -1% | -2% | -2%
COc1ccc(N(CCCN2C(=O)c3cccc4cccc(c34)C2=O)C(=O)c2cccnc2)cc1 | ? | -24% | ? | · | 0% | ?
Cc1ccc(NC(=O)C2(c3ccccc3)CC2(Cl)Cl)cc1C (centres undefined) | ? | ? | -2% | -32% | -26% | -11%
Cc1ccc(COC(=O)c2nn(C)c(=O)c3ccccc23)cc1 | 18% | 32% | -5% | · | 0% | 10µM*
COc1ccc(C2c3[nH]c4ccccc4c3CCN2C(=O)c2cn3ccccc3n2)c(F)c1 (centres undefined) | 15µM* | ? | -3% | 14% | 0% | -17%
Cn1c(COc2ccccc2)nnc1SCC(=O)Nc1ccc(N2CCOCC2)c(Cl)c1 | ? | 4.1µM* | -3% | -9% | -1% | -29%
CCOC(=O)c1sc(NC(=O)Cn2nnc3sc4c(c3c2=O)CCC(C(C)(C)C)C4)nc1C (centres undefined) | 9.3µM* | 0% | -11% | 14% | 10% | 27%
Cc1ccc(S(=O)(=O)N(C)c2ccc(C(=O)Nc3cccnc3)cc2)cc1 | -18% | 10µM* | -2% | -25% | 0% | 5%
Cc1ccc2nc(N3CC(=O)Nc4ccccc43)nc(-c3ccccc3)c2c1 | -9% | 9.3µM* | 6% | -18% | 2% | ?
Cc1ccc(NC(=O)C2(N(C(=O)Cn3nnnc3N)c3ccc(C)cc3)CCCCC2)cc1 | 15% | 13µM* | -4% | -14% | -2% | 3%
O=C(NCc1ccccc1)c1ccccc1NC(=O)C1CCCCC1 | ? | 12% | 2% | -72% | -9% | ?
CN(C)CC/C=C1\c2ccc(F)cc2Sc2cc(F)c(Cl)cc21 | · | · | -21% | · | · | 13µM*
O=C(NCCCN1CCOCC1)c1ccc2nc(Cc3ccccc3F)oc2c1 | 6% | 8% | 3% | -8% | 3% | ·
CN(C)CCn1c(CO)nc2c1c(=O)n(C)c(=O)n2C | · | · | · | 8% | · | ·
O=C1CCN(Cc2ccccc2)C=C1c1ccc(Br)cc1 | · | · | -20% | · | 28% | 10µM*
COC(=O)c1ccc(OCC2c3cc(OC)c(OC)cc3CCN2C(C)=O)cc1 (centres undefined) | ? | ? | 5% | · | 0% | ?
CCCN1CCc2c(sc(NC(=O)CCS(=O)(=O)c3ccccc3)c2C(=O)OC)C1 | ? | 13µM* | 8% | 15% | -5% | 3%
COc1cccc(OCC(=O)NNC(=O)C(=O)Nc2cccc(C)c2)c1 | 41% | 55% | 98% | -14% | -5% | 15%
CCCN(C(=O)Cc1c(C(=O)O)n(C)c2ccccc12)c1cccc(C)c1 | 0% | -9% | 1% | 0% | -1% | 26%
